These results are taken from PubChem BioAssay (EPA / NIEHS).

Assay [1] can be described thus: ATG_GRE_CIS: Attagene CIS-FACTORIAL HepG2 Assay for human Glucocorticoid Response Elements (GRE) (AID 2282947). The settings on record: HepG2 GRE cis-reporter, Attagene multiplex mRNA; actives raise or lower the signal. Put shortly: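 Assay uses human hepatoma HepG2 cells transfected with cis-promoter reporter units, exposed 24 h. mRNA from reporters detected by RT-PCR plus capillary electrophoresis; DMSO serves as negative control and baseline.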

Assay [2] is described as follows: ATG_ISRE_CIS: Attagene CIS-FACTORIAL HepG2 Assay for human Interferon Regulatory Factor 1 (IRF1) binding to an Interferon-Stimulated Response Element (ISRE) (AID 2282948). Conditions: HepG2 ISRE cis-reporter (Attagene), mRNA transcription readout; actives raise or lower the signal. Put shortly: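 Transiently transfected HepG2 cells carrying cis-element reporter units, dosed 24 hours. Reporter mRNA quantified by RT-PCR, fluorescent primer extension, HpaI digestion and capillary electrophoresis. Bidirectional fitting relative to DMSO.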

Assay [3] can be described thus: ATG_M_32_CIS: Attagene CIS-FACTORIAL HepG2 Assay for M32 Transcription Factor (Internal Marker) (AID 2282949).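 Also: background control marker of the multiplexed CIS panel rather than a real target.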 The settings on record: HepG2 Attagene cis-factorial M32 reporter, mRNA; actives raise or lower the signal. Summed up: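 Internal background marker read-out: RT-PCR/capillary electrophoresis fluorescence of reporter transcripts from transiently transfected HepG2 cells after 24 h chemical exposure. Activity fitted bidirectionally relative to DMSO negative control.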

The nature of assay [4]: ATG_M_06_CIS: Attagene CIS-FACTORIAL HepG2 Assay for M06 Transcription Factor (Internal Marker) (AID 2282950). The settings on record: HepG2 Attagene CIS-FACTORIAL M06 internal marker reporter; actives raise or lower the signal. Summed up:
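HepG2 liver cells, 24 h exposure. Reporter transcripts from transfected cis-element constructs quantified by RT-PCR/capillary electrophoresis fluorescence. Bidirectional curve fit against DMSO.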

The target in assay [5] is Hypoxia-inducible factor 1-alpha (Homo sapiens) (UniProt Q16665). In words: ATG_HIF1a_CIS: Attagene CIS-FACTORIAL HepG2 Assay for human Hypoxia Inducible Factor 1 (HIF1A) (AID 2282951). The settings on record: HepG2 Attagene cis-factorial HIF1a reporter transcription; actives raise or lower the signal. Put shortly:
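Transient MRTU transfection of human HepG2 liver cells, 24 h compound treatment, then total RNA isolation, oligo(dT) reverse transcription, PCR amplification, fluorescent labelling and capillary electrophoresis of reporter fragments. Gain or loss relative to DMSO.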

Assay [6] deals with Hepatocyte nuclear factor 6 (Homo sapiens) (UniProt Q9UBC0). In words: ATG_HNF6_CIS: Attagene CIS-FACTORIAL HepG2 Assay for human Hepatocyte Nuclear Factor 6 (HNF6) (AID 2282952). Conditions: HepG2 Attagene cis-factorial HNF6 reporter transcription; actives raise or lower the signal. Summed up:
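HepG2 cells transiently transfected with cis-element-driven multiplexed reporter units measuring endogenous transcription factor activity. After 24 h exposure, reporter mRNA quantified by RT-PCR, FAM-labelled fragments and capillary electrophoresis; bidirectional fitting versus DMSO.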

Assay [7] addresses Heat shock factor protein 1 (Homo sapiens) (UniProt Q00613). In words: ATG_HSE_CIS: Attagene CIS-FACTORIAL HepG2 Assay for human Heat Shock Transcription Factor 1 (HSE) (AID 2282953). Conditions: HepG2 HSE cis-reporter, Attagene RNA transcription; actives raise or lower the signal. Summed up: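 Endogenous transcription factor activity captured via cis-promoter reporter units transfected into HepG2; treatment lasted 24 h. Fluorescence intensity of reporter fragments analysed with bidirectional curve fitting, DMSO baseline.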

Assay [8] is described as follows: ATG_MRE_CIS: Attagene CIS-FACTORIAL HepG2 Assay for human Metal Responsive Element (MRE) (AID 2282954). The settings on record: HepG2 MRE cis-reporter transcription, Attagene multiplex; actives raise or lower the signal. Summed up: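 After a 24 h chemical exposure, transiently transfected HepG2 cells yield RNA whose reporter sequences are amplified, FAM-labelled and sized by capillary electrophoresis. Curves are fitted bidirectionally relative to DMSO.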

Assay [9] in a line: ATG_PBREM_CIS: Attagene CIS-FACTORIAL HepG2 Assay for human Phenobarbital-responsive Enhancer Module (PBREM) (AID 2282955). Conditions: HepG2 PBREM cis-reporter, Attagene multiplexed transcription; actives raise or lower the signal. Summed up:
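Endogenous transcription factors in human liver HepG2 cells drive a PBREM cis-element reporter, whose transcript level after 24 h treatment is quantified by RT-PCR with capillary electrophoresis; activity fitted in both directions against DMSO.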

Assay [10] can be described thus: ATG_PXRE_CIS: Attagene CIS-FACTORIAL HepG2 Assay for human Pregnane X Receptor Element (PXRE) (AID 2282957). Conditions: HepG2 Attagene CIS-FACTORIAL PXRE reporter, mRNA; actives raise or lower the signal. Summed up:
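HepG2 cells transiently transfected with cis-element-driven multiplexed reporter units; after 24 h chemical exposure, reporter mRNA measured by RT-PCR, 6-FAM labelling, HpaI digestion and capillary electrophoresis. Bidirectional fitting relative to DMSO.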

Assay [11] in a line: ATG_RORE_CIS: Attagene CIS-FACTORIAL HepG2 Assay for human RAR-related Orphan Receptor Element (RORE) (AID 2282959). The settings on record: HepG2 Attagene cis-factorial RORE reporter, mRNA; actives raise or lower the signal. Summed up: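 Transient MRTU transfection of human HepG2 liver cells (FuGene 6); 24 h compound exposure; TriZol RNA, oligo(dT) RT, PCR, FAM labeling, HpaI cut, CE fragment analysis. DMSO = negative control/baseline.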

Assay [12] can be described thus: ATG_Sox_CIS: Attagene CIS-FACTORIAL HepG2 Assay for human SRY-box transcription factor (SOX) (AID 2282960). The settings on record: HepG2 Attagene cis-factorial SOX reporter, mRNA; actives raise or lower the signal. Put shortly:
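Endogenous factor activity in human liver HepG2 cells carrying transfected cis-regulated reporter units. RNA taken 24 h post-dose, reverse-transcribed, PCR-amplified and sized by capillary electrophoresis. Gain or loss of signal fitted relative to DMSO.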

Assay [13] can be described thus: ATG_SREBP_CIS: Attagene CIS-FACTORIAL HepG2 Assay for human Sterol Regulatory Element Binding (SREBP) (AID 2282962). Conditions: HepG2 Attagene cis-factorial SREBP reporter, mRNA; actives raise or lower the signal. Summed up:
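HepG2 cells transiently transfected with multiplexed cis-promoter reporter units sensing endogenous transcription factors; reporter mRNA measured 24 h after dosing by RT-PCR, 6-FAM labeling, HpaI digestion and capillary electrophoresis. Bidirectional fit versus DMSO.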

Assay [14] concerns the target Signal transducer and activator of transcription 3 (Homo sapiens) (UniProt P40763). In words: ATG_STAT3_CIS: Attagene CIS-FACTORIAL HepG2 Assay for human Signal Transducer and Activator of Transcription 3 (STAT3) (AID 2282963). Conditions: HepG2, Attagene cis-factorial STAT3 reporter transcription; actives raise or lower the signal. Put shortly:
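After a 24 h compound incubation, total RNA from MRTU-transfected HepG2 cells was converted to cDNA and reporter sequences PCR-amplified, labelled and profiled by capillary electrophoresis. Gain and loss of signal were referenced to DMSO.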

The nature of assay [15]: ATG_TA_CIS: Attagene CIS-FACTORIAL HepG2 Assay for human TA Basal Promoter (AID 2282964). The settings on record: HepG2 Attagene CIS-factorial TA basal promoter reporter; actives raise or lower the signal. Summed up:
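Fluorescence from labelled RT-PCR reporter fragments, separated by capillary electrophoresis, gives the signal. Cells: HepG2 transiently carrying multiple reporter units, 24 h chemical dosing. Gain or loss relative to DMSO.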

Assay [16] in a line: ATG_TCF_b_cat_CIS: Attagene CIS-FACTORIAL HepG2 Assay for human T-Cell-Factor with beta-catenin (TCF/b-cat) (AID 2282965). The settings on record: HepG2 TCF/beta-catenin cis-reporter transcription, actives raise or lower the signal. Put shortly:
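Endogenous transcription factor activity is captured through cis-promoter reporter constructs transiently introduced into human HepG2 liver cells. Induced reporter mRNA is measured after 24 h and fitted bidirectionally relative to DMSO.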

Assay [17] addresses Paired box protein Pax-6 (Homo sapiens) (UniProt P26367). As to the kind of experiment: ATG_Pax6_CIS: Attagene CIS-FACTORIAL HepG2 Assay for human Paired Box 6 (PAX6) (AID 2282956). The settings on record: HepG2 CIS-FACTORIAL PAX6 reporter transcription, RNA readout; actives raise or lower the signal. Put shortly:
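HepG2 cells transiently transfected with cis-promoter-driven multiplexed reporter units sensing endogenous transcription factor activity; 24 h chemical exposure. Reporter mRNA quantified by RT-PCR, 6-FAM labelling, HpaI digestion and capillary electrophoresis; bidirectional fit versus DMSO baseline.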

Assay [18] can be described thus: ATG_PPRE_CIS: Attagene CIS-FACTORIAL HepG2 Assay for human Peroxisome Proliferator-activated Response Element (PPRE) (AID 2282958). The settings on record: HepG2 PPRE cis-element reporter, Attagene transcription factor profiling; actives raise or lower the signal. Summed up: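 HepG2, transient MRTU transfection (cis promoter elements, endogenous TFs). 24 h dosing. RNA → oligo(dT) RT → PCR → 6-FAM primer extension → HpaI digest → CE. Bidirectional fit vs DMSO.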

Assay [19] deals with Transcription factor Sp1 (Homo sapiens) (UniProt P08047). As to the kind of experiment: ATG_Sp1_CIS: Attagene CIS-FACTORIAL HepG2 Assay for human Specificity Protein 1 (Sp1) (AID 2282961). The settings on record: HepG2 Sp1 cis-reporter transcription, actives raise or lower the signal. Put shortly:
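Transient MRTU-transfected HepG2, 24 h compound exposure. Total RNA → oligo(dT) RT → PCR of reporter → 6-FAM primer extension → HpaI digest → CE. Endpoint fitted both directions vs DMSO.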

Activity calls are given as the source filed them. The calls were made as follows: active = hit-call score of the fitted dose curve at least 0.9, where 1 is the maximum; inactive = score below 0.9.

Sequence of Transcription factor Sp1 (Homo sapiens) (P08047 whole entry, looked up): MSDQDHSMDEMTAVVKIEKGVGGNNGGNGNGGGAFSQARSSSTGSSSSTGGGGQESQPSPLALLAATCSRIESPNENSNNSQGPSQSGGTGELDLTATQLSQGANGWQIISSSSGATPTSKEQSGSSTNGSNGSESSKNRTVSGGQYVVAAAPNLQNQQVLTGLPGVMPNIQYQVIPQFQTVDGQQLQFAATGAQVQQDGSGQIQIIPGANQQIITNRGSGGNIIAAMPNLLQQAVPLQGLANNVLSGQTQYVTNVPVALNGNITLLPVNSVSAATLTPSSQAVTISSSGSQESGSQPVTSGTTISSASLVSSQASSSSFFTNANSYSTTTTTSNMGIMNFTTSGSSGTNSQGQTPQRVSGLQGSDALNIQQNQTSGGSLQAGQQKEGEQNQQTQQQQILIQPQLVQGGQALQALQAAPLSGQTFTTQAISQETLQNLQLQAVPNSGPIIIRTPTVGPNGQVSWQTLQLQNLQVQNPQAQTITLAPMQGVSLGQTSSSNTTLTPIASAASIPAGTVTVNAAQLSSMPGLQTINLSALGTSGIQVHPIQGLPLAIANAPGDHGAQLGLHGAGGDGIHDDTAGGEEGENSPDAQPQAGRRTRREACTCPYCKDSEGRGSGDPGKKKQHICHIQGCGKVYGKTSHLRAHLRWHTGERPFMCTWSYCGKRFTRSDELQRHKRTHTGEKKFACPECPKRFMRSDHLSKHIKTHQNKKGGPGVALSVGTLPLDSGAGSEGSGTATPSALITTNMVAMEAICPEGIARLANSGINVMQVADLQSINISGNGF
Sequence of Paired box protein Pax-6 (Homo sapiens) (P26367 whole entry, looked up): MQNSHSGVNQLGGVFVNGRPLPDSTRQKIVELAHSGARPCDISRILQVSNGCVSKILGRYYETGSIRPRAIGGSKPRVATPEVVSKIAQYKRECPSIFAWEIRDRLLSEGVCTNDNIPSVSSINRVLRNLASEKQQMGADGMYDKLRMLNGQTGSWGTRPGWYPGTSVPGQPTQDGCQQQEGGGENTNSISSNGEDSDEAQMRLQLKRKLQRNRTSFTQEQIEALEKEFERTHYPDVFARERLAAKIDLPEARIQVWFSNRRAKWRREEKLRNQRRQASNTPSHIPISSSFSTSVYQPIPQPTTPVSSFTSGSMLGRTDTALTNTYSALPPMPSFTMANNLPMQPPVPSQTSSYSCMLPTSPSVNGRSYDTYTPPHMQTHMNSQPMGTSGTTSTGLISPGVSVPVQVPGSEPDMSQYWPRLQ
Sequence of Hypoxia-inducible factor 1-alpha (Homo sapiens) (Q16665 whole entry, looked up, the tested form may be a part): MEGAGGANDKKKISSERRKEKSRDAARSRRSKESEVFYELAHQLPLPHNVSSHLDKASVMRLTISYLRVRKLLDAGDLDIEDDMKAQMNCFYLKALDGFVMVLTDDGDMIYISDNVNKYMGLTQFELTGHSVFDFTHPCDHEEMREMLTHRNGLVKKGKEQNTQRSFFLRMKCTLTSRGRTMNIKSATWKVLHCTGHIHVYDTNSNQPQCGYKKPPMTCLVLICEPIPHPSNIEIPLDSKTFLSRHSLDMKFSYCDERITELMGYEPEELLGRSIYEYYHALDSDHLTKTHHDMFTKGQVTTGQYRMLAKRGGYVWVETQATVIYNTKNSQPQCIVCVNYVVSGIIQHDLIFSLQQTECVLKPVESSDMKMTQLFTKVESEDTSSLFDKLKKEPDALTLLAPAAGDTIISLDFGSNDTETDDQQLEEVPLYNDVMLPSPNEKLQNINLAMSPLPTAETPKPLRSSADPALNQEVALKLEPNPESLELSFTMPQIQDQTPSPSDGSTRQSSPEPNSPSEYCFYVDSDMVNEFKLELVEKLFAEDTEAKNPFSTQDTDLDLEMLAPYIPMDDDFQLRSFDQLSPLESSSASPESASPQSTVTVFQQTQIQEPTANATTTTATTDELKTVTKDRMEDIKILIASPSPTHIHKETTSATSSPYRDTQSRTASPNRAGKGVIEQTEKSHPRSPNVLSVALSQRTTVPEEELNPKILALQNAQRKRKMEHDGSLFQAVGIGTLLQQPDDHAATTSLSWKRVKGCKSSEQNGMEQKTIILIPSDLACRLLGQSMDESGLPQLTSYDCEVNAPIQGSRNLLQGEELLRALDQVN
Sequence of Heat shock factor protein 1 (Homo sapiens) (Q00613 whole entry, looked up, the tested form may be a part): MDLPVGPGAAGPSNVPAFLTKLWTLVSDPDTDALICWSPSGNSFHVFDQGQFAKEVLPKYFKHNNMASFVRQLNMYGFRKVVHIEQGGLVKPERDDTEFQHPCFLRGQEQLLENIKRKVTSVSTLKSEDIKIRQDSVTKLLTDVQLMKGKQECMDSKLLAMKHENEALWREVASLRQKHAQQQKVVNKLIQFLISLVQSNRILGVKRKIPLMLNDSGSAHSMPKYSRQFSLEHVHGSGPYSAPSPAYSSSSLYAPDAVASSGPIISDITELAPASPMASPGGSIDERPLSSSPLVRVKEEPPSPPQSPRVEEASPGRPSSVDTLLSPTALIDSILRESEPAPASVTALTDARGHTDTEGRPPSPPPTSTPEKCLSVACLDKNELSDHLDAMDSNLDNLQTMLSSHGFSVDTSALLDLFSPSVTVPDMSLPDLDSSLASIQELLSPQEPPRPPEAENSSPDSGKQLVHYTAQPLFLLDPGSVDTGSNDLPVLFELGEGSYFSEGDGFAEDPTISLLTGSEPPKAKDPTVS
Sequence of Hepatocyte nuclear factor 6 (Homo sapiens) (Q9UBC0 whole entry, looked up, the tested form may be a part): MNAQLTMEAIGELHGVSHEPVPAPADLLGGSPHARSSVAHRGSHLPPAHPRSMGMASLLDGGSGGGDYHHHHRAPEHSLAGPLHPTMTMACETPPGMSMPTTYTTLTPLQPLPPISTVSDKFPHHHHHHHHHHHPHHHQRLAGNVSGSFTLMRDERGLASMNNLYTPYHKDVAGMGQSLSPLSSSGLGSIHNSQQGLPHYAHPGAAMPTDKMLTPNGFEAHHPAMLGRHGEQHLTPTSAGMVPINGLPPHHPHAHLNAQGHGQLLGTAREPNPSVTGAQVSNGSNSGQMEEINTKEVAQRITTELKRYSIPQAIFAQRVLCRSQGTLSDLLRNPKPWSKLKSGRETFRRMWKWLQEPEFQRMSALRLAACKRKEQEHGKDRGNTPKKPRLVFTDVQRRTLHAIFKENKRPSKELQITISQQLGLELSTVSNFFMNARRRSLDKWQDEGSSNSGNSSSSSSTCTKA
Sequence of Signal transducer and activator of transcription 3 (Homo sapiens) (P40763 whole entry, looked up): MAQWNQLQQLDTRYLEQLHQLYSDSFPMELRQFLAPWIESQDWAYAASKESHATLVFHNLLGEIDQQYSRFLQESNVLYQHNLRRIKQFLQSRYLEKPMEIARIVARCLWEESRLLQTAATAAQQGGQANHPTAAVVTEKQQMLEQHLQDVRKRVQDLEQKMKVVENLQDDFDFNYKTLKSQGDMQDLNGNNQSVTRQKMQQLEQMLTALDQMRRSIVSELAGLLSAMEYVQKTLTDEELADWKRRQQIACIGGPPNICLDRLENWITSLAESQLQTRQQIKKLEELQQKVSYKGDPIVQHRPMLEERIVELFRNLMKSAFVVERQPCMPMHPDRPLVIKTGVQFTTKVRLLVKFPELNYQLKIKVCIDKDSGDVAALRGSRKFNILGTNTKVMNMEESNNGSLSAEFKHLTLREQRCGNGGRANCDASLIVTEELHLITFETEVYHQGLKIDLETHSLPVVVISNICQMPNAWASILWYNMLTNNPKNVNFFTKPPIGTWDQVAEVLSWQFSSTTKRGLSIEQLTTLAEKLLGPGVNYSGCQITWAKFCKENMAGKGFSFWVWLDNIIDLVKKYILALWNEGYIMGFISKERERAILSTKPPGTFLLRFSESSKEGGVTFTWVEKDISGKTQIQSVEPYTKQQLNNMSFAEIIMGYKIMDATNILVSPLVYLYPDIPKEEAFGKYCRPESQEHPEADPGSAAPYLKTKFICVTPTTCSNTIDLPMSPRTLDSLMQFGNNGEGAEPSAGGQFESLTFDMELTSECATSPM

Consider `O=C(O)c1cc(C(=O)O)cc([N+](=O)[O-])c1`, for which the result in assay [1], in [2], in [3], in [4], in [5] and in assay [6] was inactive. The call in assay [7], in assay [8], in assay [9], in assay [10], in assay [11] and in assay [12] was inactive. In addition, the result in assay [13], in assay [14], in assay [15] and in assay [16] was inactive.
On to `CC(=O)C1(C)CC2=C(CCCC2(C)C)CC1C` (stereo not drawn), for which the compound was called inactive in [1], in assay [3], in [4], in assay [7], in assay [17] and in assay [12]. Besides, the compound was called inactive in [14]. Further, the concentration at half-maximal activity (AC50) – broadly, the concentration giving half of the maximal activity seen – in assay [2] was 152 µM (active); in assay [6], 134 µM (active); in assay [8] it was 160 µM (active); in assay [9] it was 100 µM (active); in assay [10] it was 25.6 µM (active); in [18], 100 µM (active). Also, the AC50 in [11] is 74.4 µM (active); in assay [19], 162 µM (active); in assay [13], 85.8 µM (active); in assay [16], 73.3 µM (active).
For the compound `CCCCCCOCCOCCO`, the call in [1], in [2], in assay [3], in assay [4], in assay [5] and in [6] was inactive. Further, the compound was called inactive in assay [7], in assay [8], in assay [17], in [10], in assay [18] and in assay [12]. The compound was classed as inactive in assay [19], in assay [13], in assay [14] and in [15].
On to `Cc1ccc(OC(=O)c2ccccc2O)cc1`, for which the compound was called inactive in assay [1], in assay [2], in assay [3], in assay [4], in [5] and in [6]. Moreover, the result in assay [7], in assay [8], in [9], in [10], in assay [18] and in assay [11] was inactive. The compound was called inactive in [12], in [19], in assay [13], in [14], in assay [15] and in assay [16].
Take `OCC#CCO`: the outcome in assay [1], in assay [2], in assay [3], in [4], in assay [5] and in [6] was inactive. For the same compound, the compound was called inactive in [7], in [8], in assay [17], in assay [10], in [11] and in [12]. In addition, the call in assay [19], in [13], in [14] and in assay [15] was inactive.
For `C=CCCC(=O)/C=C/C1C(C)=CCCC1(C)C` (stereo not drawn), the outcome in [1], in assay [2], in assay [3], in [4], in assay [6] and in [9] was inactive. Further, the compound was classed as inactive in assay [17], in assay [18], in assay [12], in assay [19], in assay [14] and in [15]. Moreover, in assay [16], the outcome was inactive. The AC50 in [7] was 152 µM (active); in assay [8], 150 µM (active); in assay [10] it was 1.18 µM (active); in [13], 100 µM (active).
Regarding `CCc1ccc(O)cc1`, the outcome in assay [1], in assay [2], in assay [3], in [4], in [5] and in [6] was inactive. The call in assay [7], in assay [8], in assay [9], in [18], in [11] and in [19] was inactive. Further, the call in [13], in assay [14] and in assay [16] was inactive. For the same compound, the AC50 in [10] was 32.3 µM (active).
`CCCC(=O)OCCc1ccccc1`: the compound was called inactive in assay [1], in assay [2], in assay [3], in assay [4], in [6] and in [7]. The compound was called inactive in assay [8], in assay [9], in assay [17], in assay [10], in assay [18] and in assay [12]. In addition, the compound was called inactive in assay [19], in assay [13], in assay [14], in assay [15] and in assay [16].
